The full data set covers some 8,800 targets. This sample favours those with a hit. About 0.5% of all pairs of compound and target were hits. Unmarked numbers belong to inactive results.
Assays:
Experiment in all cases: log2 fold change, soluble protein after heating vs DMSO (PISA); higher = thermal stabilisation; K562 lysate, 10 uM; active = over 0.2 and 3.5 SD of the protein, either way, in both replicates (recomputed)
[1] = compound: C1=CC=C(C=C1)[C@H](COC2=CC3=C(C=C2)NC(=O)N3)NC(=O)C4=CC=CN(C4=O)CC5=CC(=C(C=C5)F)F
Summary of the method: (§1)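 K562 pellets were dounce-homogenised in PBS pH 7.4 containing 1 mM MgCl2, and the crude extract, at 1 mg/mL protein, was exposed to 10 μM compound for 30 min. Aliquots were heated for 3 min across 48°C-58°C, pooled, brought to 0.5% NP-40 at 4°C and spun at 21,000xg for 90 min, with the supernatant taken as soluble protein. TMTpro 16plex LC-MS/MS with equalised channel sums quantified that protein. Values are log-two fold changes in thermal stability relative to solvent controls, taken from duplicates.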

[2] = compound: CC1=C(SC2=C1C(=N[C@H](C3=NN=C(N32)C)CC(=O)N)C4=CC=C(C=C4)Cl)C
Summary of the method: as §1

[3] = compound: CC1=C2C(=CC=C1)N=C(N(C2=O)C3=CC=CC=C3C)CN4C=NC5=C(N=CN=C54)N
Summary of the method: as §1

[4] = compound: Cc1sc2c(c1C)C(c1ccc(Cl)cc1)=N[C@@H](CC(=O)OC(C)(C)C)c1nnc(C)n1-2
Summary of the method: as §1

[5] = compound: c1ccc([C@@H]2C[C@H]2NC2CCNCC2)cc1
Summary of the method: as §1

Sequence of UniProt O43592 (O43592 whole entry, looked up): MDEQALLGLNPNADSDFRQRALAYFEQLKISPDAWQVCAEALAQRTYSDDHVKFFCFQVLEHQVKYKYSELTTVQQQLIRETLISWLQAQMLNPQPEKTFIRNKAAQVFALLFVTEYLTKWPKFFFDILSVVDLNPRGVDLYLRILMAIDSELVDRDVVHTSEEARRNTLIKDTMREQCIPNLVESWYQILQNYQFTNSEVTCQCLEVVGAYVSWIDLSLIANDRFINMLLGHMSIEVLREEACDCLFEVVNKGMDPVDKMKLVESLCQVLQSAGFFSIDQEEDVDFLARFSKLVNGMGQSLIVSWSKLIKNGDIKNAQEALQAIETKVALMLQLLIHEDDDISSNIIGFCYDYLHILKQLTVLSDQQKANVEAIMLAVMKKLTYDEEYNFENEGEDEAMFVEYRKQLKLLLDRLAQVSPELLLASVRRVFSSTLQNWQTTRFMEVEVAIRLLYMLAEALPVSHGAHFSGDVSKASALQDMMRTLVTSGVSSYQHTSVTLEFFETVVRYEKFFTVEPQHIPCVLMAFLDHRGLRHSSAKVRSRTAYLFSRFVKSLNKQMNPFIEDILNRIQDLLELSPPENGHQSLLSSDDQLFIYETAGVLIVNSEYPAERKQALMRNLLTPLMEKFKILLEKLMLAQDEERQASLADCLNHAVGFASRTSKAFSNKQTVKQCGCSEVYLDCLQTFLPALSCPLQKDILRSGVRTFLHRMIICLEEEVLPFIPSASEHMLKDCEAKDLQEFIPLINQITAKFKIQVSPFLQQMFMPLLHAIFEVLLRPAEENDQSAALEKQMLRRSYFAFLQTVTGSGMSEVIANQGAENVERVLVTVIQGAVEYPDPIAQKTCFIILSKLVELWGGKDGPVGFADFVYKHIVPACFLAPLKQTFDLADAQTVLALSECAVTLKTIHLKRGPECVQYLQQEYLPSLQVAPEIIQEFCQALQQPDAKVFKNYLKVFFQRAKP
Sequence of UniProt Q9Y4P8 (Q9Y4P8 whole entry, looked up): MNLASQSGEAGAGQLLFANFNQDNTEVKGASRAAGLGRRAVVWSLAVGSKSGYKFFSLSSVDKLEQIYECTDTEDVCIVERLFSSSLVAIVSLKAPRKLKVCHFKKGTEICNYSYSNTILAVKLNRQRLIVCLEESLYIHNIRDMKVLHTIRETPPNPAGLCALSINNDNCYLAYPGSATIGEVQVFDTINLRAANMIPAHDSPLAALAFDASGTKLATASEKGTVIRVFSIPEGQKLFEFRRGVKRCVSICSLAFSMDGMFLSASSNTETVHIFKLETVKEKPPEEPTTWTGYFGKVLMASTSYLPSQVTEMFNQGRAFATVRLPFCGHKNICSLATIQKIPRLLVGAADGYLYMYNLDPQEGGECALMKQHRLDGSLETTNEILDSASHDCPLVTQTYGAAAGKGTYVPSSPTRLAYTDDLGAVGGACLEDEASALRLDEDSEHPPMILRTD
Sequence of UniProt Q14191 (Q14191 whole entry, looked up): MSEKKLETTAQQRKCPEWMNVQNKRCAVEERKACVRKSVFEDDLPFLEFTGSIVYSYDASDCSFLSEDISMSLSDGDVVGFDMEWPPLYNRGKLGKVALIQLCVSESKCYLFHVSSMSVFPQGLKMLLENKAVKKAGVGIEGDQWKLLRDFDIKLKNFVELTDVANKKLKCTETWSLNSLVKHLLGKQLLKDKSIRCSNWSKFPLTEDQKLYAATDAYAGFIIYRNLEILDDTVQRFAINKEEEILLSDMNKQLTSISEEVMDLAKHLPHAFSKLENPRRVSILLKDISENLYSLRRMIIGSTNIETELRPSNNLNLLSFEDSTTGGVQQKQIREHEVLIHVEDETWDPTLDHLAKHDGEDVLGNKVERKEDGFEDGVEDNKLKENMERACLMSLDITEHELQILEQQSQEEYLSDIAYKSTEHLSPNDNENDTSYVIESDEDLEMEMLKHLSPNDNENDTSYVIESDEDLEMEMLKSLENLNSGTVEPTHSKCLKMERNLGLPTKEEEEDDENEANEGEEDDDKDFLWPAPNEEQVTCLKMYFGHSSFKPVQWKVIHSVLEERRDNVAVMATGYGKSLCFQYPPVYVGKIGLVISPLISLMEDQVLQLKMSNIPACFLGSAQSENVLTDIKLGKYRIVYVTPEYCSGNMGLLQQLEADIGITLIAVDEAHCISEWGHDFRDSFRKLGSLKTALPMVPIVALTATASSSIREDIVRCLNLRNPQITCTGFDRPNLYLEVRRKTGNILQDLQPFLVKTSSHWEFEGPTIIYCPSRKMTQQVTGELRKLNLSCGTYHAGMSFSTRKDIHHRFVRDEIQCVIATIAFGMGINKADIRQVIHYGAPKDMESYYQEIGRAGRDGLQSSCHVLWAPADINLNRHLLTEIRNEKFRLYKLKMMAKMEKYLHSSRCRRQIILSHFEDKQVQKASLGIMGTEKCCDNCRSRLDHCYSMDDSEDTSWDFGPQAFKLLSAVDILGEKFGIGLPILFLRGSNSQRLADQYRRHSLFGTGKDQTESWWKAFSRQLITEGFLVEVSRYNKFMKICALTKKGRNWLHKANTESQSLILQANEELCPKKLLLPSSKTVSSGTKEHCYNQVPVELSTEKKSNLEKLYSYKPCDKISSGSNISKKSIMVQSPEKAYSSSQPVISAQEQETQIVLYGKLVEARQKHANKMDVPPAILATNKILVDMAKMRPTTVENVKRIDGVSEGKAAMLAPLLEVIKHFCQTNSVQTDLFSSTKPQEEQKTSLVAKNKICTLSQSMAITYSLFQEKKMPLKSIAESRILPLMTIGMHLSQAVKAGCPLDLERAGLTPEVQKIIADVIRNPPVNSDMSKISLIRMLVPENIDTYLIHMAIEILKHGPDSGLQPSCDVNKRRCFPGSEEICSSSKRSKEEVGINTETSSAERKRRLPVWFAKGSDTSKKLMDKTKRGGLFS
Sequence of UniProt Q9H270 (Q9H270 whole entry, looked up): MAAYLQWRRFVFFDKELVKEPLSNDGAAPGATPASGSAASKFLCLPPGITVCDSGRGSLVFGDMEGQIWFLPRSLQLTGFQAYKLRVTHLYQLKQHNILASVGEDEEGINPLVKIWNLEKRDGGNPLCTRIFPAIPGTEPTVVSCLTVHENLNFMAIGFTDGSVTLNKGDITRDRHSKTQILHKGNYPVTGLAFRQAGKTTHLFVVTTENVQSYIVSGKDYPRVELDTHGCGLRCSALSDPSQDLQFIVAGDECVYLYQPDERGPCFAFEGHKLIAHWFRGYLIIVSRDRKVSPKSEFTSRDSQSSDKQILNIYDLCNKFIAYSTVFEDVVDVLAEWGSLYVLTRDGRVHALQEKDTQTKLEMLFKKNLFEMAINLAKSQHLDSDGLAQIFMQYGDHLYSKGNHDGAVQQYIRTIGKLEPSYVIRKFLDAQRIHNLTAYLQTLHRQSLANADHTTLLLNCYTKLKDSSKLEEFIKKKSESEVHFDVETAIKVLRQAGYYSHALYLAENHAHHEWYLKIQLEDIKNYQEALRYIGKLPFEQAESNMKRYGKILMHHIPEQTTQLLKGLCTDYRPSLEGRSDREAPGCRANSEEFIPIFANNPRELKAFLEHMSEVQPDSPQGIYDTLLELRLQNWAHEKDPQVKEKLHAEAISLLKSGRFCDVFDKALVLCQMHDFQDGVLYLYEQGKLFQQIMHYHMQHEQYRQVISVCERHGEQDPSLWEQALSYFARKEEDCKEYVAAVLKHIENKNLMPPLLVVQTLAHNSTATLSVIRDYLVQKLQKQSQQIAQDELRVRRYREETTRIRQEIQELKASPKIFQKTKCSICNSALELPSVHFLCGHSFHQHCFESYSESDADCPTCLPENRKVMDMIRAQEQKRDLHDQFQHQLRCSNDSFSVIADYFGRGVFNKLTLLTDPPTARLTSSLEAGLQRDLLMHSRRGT
Sequence of UniProt P63027 (P63027 whole entry, looked up): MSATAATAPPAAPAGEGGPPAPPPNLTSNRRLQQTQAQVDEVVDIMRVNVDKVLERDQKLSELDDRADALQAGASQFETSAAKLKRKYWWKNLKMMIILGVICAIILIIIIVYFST
Sequence of UniProt Q99986 (Q99986 whole entry, looked up): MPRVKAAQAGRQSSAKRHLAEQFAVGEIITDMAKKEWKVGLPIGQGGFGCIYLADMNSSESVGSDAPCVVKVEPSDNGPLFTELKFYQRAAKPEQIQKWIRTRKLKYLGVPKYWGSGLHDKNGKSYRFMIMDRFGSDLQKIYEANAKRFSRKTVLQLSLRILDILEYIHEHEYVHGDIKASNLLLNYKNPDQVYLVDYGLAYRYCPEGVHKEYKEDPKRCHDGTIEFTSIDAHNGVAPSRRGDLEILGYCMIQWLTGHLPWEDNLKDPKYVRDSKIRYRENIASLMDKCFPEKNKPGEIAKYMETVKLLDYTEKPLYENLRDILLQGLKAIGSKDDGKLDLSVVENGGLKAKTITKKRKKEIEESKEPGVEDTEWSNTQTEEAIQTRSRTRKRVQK
Sequence of UniProt Q96GY0 (Q96GY0 whole entry, looked up): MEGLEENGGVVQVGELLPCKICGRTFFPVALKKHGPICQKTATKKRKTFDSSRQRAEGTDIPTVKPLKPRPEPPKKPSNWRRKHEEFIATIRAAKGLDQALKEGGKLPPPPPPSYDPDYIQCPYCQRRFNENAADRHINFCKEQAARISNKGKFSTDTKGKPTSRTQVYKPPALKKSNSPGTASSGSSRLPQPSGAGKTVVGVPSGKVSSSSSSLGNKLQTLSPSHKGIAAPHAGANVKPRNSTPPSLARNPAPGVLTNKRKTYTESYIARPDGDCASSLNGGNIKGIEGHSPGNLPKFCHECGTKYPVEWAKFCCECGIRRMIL
Sequence of UniProt A8MPS7 (A8MPS7 whole entry, looked up): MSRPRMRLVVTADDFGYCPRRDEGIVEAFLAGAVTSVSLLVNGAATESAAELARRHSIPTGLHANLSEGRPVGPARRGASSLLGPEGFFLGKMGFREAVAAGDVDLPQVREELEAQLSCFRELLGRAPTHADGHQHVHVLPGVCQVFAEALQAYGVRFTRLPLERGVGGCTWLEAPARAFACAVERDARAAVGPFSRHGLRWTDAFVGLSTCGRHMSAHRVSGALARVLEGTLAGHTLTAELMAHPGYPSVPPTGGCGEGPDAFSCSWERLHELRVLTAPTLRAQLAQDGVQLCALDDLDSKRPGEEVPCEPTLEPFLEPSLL

| Target | log2 fold change [1] | log2 fold change [2] | log2 fold change [3] | log2 fold change [4] | log2 fold change [5] |
| --- | --- | --- | --- | --- | --- |
| XPOT (UniProt O43592) | -0.017 | 0.008 | 0.037 | 0.003 | 0.021 |
| USP9X (UniProt Q93008) | -0.033 | 0.005 | 0.014 | 0.008 | -0.001 |
| VRK1 (UniProt Q99986) | -0.002 | 0.017 | 0.023 | -0.005 | 0.034 |
| UTP18 (UniProt Q9Y5J1) | 0.117 | -0.005 | -0.088 | -0.013 | 0.059 |
| ZMYM2 (UniProt Q9UBW7) | 0.105 | 0.07 | 0.062 | 0.015 | 0.183 |
| UNC45A (UniProt Q9H3U1) | -0.036 | -0.011 | 0.036 | 0.004 | 0.039 |
| WRN (UniProt Q14191) | 0.006 | -0.017 | 0.009 | 0.01 | 0.006 |
| WDCP (UniProt Q9H6R7) | 0.023 | 0.068 | -0.04 | 0.049 | 0.025 |
| YWHAQ (UniProt P27348) | 0.002 | 0.021 | -0.001 | 0.076 | 0.181 |
| ZNF845 (UniProt Q96IR2) | -0.239 | 0.048 | 0.114 | -0.058 | 0.083 |
| VPS11 (UniProt Q9H270) | -0.018 | -0.001 | 0.044 | 0.048 | 0.029 |
| YTHDC2 (UniProt Q9H6S0) | 0.004 | -0.018 | -0.078 | -0.002 | 0.058 |
| ZFYVE19 (UniProt Q96K21) | 0.076 | 0.042 | 0.012 | -0.032 | -0.183 |
| VPS54 (UniProt Q9P1Q0) | -0.157 | 0.136 | 0.044 | 0.053 | -0.217 |
| VAC14 (UniProt Q08AM6) | -0.008 | -0.008 | 0.042 | -0.012 | 0.001 |
| VTN (UniProt P04004) | -0.009 | -0.039 | -0.094 | -0.053 | -0.222 |
| ZC3H13 (UniProt Q5T200) | -0.005 | -0.039 | 0.013 | -0.061 | 0.136 |
| ZZEF1 (UniProt O43149) | -0.022 | -0.004 | 0.012 | -0.05 | -0.028 |
| VAV1 (UniProt P15498) | -0.025 | 0.001 | -0.011 | -0.017 | -0.068 |
| WIPI2 (UniProt Q9Y4P8) | 0.03 | -0.033 | -0.008 | -0.055 | -0.096 |
| VPS18 (UniProt Q9P253) | -0.014 | 0.013 | 0.032 | 0.067 | 0.012 |
| YDJC (UniProt A8MPS7) | 0.001 | -0.012 | -0.003 | 0.012 | 0.018 |
| VAMP2 (UniProt P63027) | -0.045 | -0.053 | -0.024 | 0.014 | 0.081 |
| WDR24 (UniProt Q96S15) | -0.066 | -0.475 (active) | -0.093 | 0.002 | -0.024 |
| ZC2HC1A (UniProt Q96GY0) | 0.059 | -0.046 | -0.018 | 0.106 | -0.058 |
